# According to the supplement of paper PMC10037445:
# The full ranking holds about 2,900 compounds; the median of “NF-kB SEAP reporter activity, fold change vs agonist alone” is about 0.99, and the highest 2% start at about 2.6. What follows is part of a selection rich in the highest values, with near analogues and random picks from the rest.
# Tests used:
# [1] = system: RAW-Dual; experiment: NF-kB SEAP reporter activity, fold change vs agonist alone; cytotoxicity flag (confluency mask): not cytotoxic; higher = enhanced NF-kB activity
# Method in brief: (§1)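 Reporter activity is given as fold change relative to agonist-alone wells. To measure it, 50 nL of library stock was pin-tooled onto RAW-Dual macrophages (50,000 cells/well, DMEM, 384-well plates), a PRR agonist followed 1 h later, and cells stayed at 37 °C, 5% CO2. Twenty hours on, supernatant was assayed for IRF (QuantiLuc luminescence) and NF-κB (QuantiBlue, 620 nm absorbance), and wells under 70% of agonist-control IncuCyte confluency in both mask sets were marked cytotoxic.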
# [2] = system: RAW-Dual; experiment: NF-kB SEAP reporter activity, fold change vs agonist alone; higher = enhanced NF-kB activity
# Method in brief: as §1
# [3] = system: RAW-Dual; experiment: NF-kB SEAP reporter activity, fold change vs agonist alone; cytotoxicity flag (confluency mask): cytotoxic (confluency <70% of control); higher = enhanced NF-kB activity
# Method in brief: as §1
# [4] = agonist: ODN 1826 (TLR9) 0.5 ug/mL
# [5] = agonist: Pam2CSK4 (TLR2/6) 0.1 ug/mL
# [6] = agonist: Pam3CSK4 (TLR2/1) 0.1 ug/mL
# [7] = library stock concentration (final ~1000-fold dilution): 10 mM, cytotoxicity flag (confluency mask): not cytotoxic, agonist: Imiquimod (TLR7) […]
# [8] = library stock concentration (final ~1000-fold dilution): 10 mM, cytotoxicity flag (confluency mask): not cytotoxic, agonist: MPLA (TLR4) […]
# [9] = library stock concentration (final ~1000-fold dilution): 10 mM, cytotoxicity flag (confluency mask): cytotoxic (confluency <70% of control), agonist: Imiquimod (TLR7) […]
# [10] = library stock concentration (final ~1000-fold dilution): 10 mM, cytotoxicity flag (confluency mask): cytotoxic (confluency <70% of control), agonist: MPLA (TLR4) […]
# [11] = library stock concentration (final ~1000-fold dilution): 2 mM, cytotoxicity flag (confluency mask): not cytotoxic, agonist: Imiquimod (TLR7) […]
# [12] = library stock concentration (final ~1000-fold dilution): 2 mM, cytotoxicity flag (confluency mask): not cytotoxic, agonist: MPLA (TLR4) […]
compound,measurement,setting,value
CCNC1=NC2C(OC(CO)C(O)C2O)S1 (stereo not drawn) (library stock concentration (final ~1000-fold dilution): 10 mM),NF-kB SEAP reporter activity,[1]; agonist: LPS (TLR4) 0.1 ug/mL,1.15
same,NF-kB SEAP reporter activity,[1]; [4],1.17
same,NF-kB SEAP reporter activity,[1]; [5],1.04
same,NF-kB SEAP reporter activity,[1]; [6],1.5
CCNC1=NC2C(OC(CO)C(O)C2O)S1 (stereo not drawn),NF-kB SEAP reporter activity,[2]; [7],1
same,NF-kB SEAP reporter activity,[2]; [8],1.17
CC/C(=C(\c1ccc(O)cc1)c1ccc(OCCNC)cc1)c1ccccc1.Cl (library stock concentration (final ~1000-fold dilution): 10 mM),NF-kB SEAP reporter activity,[3]; agonist: LPS (TLR4) 0.1 ug/mL,0.354
same,NF-kB SEAP reporter activity,[3]; [4],0.211
same,NF-kB SEAP reporter activity,[3]; [5],0.157
same,NF-kB SEAP reporter activity,[3]; [6],0.135
CC/C(=C(\c1ccc(O)cc1)c1ccc(OCCNC)cc1)c1ccccc1.Cl,NF-kB SEAP reporter activity,[2]; [9],0.387
same,NF-kB SEAP reporter activity,[2]; [10],0.632
O=C(c1ccc(Oc2ccccc2)cc1Cl)c1c[nH]c2ncnc(NC3CCC(CO)OC3)c12 (stereo not drawn) (library stock concentration (final ~1000-fold dilution): 10 mM),NF-kB SEAP reporter activity,[3]; agonist: LPS (TLR4) 0.1 ug/mL,0.431
same,NF-kB SEAP reporter activity,[3]; [4],0.161
same,NF-kB SEAP reporter activity,[3]; [5],0.293
same,NF-kB SEAP reporter activity,[3]; [6],0.129
O=C(c1ccc(Oc2ccccc2)cc1Cl)c1c[nH]c2ncnc(NC3CCC(CO)OC3)c12 (stereo not drawn),NF-kB SEAP reporter activity,[2]; [9],0.133
same,NF-kB SEAP reporter activity,[2]; [10],0.252
Cc1cc(N2CC(C)NC(C)C2)ncc1-c1ccc(-c2nc3c(ccn3C)c(=O)[nH]2)cc1 (stereo not drawn),NF-kB SEAP reporter activity,[2]; [7],1.14
same,NF-kB SEAP reporter activity,[2]; [8],2.01
Cc1cc(N2CC(C)NC(C)C2)ncc1-c1ccc(-c2nc3c(ccn3C)c(=O)[nH]2)cc1 (stereo not drawn) (library stock concentration (final ~1000-fold dilution): 10 mM),NF-kB SEAP reporter activity,[1]; agonist: LPS (TLR4) 0.1 ug/mL,2.18
same,NF-kB SEAP reporter activity,[1]; [4],0.278
same,NF-kB SEAP reporter activity,[1]; [5],1.38
same,NF-kB SEAP reporter activity,[1]; [6],1.63
COc1ccc(-c2ccc3ncc4c(c3c2)n(-c2ccc(N3CCNCC3)c(C(F)(F)F)c2)c(=O)n4C)cn1.O=C(O)/C=C\C(=O)O,NF-kB SEAP reporter activity,[2]; [9],0.273
same,NF-kB SEAP reporter activity,[2]; [10],0.298
CCC(=O)N1CCN(c2ccc(-n3c(=O)ccc4cnc5ccc(-c6cnc7ccccc7c6)cc5c43)cc2C(F)(F)F)CC1 (library stock concentration (final ~1000-fold dilution): 2 mM),NF-kB SEAP reporter activity,[1]; agonist: LPS (TLR4) 0.1 ug/mL,1.55
same,NF-kB SEAP reporter activity,[1]; [4],1.02
same,NF-kB SEAP reporter activity,[1]; [5],0.421
same,NF-kB SEAP reporter activity,[1]; [6],0.629
Nc1ccc(-c2ccc3ncc4ccc(=O)n(-c5cccc(C(F)(F)F)c5)c4c3c2)cn1 (library stock concentration (final ~1000-fold dilution): 10 mM),NF-kB SEAP reporter activity,[3]; agonist: LPS (TLR4) 0.1 ug/mL,5.68
same,NF-kB SEAP reporter activity,[3]; [4],2.16
same,NF-kB SEAP reporter activity,[3]; [5],1.77
same,NF-kB SEAP reporter activity,[3]; [6],3.14
CCC(=O)N1CCN(c2ccc(-n3c(=O)ccc4cnc5ccc(-c6cnc7ccccc7c6)cc5c43)cc2C(F)(F)F)CC1,NF-kB SEAP reporter activity,[2]; [11],0.44
same,NF-kB SEAP reporter activity,[2]; [12],1.51
Nc1ccc(-c2ccc3ncc4ccc(=O)n(-c5cccc(C(F)(F)F)c5)c4c3c2)cn1,NF-kB SEAP reporter activity,[2]; [9],2.12
same,NF-kB SEAP reporter activity,[2]; [10],2.7
COc1ccc(-c2ccc3ncc4c(c3c2)n(-c2ccc(N3CCNCC3)c(C(F)(F)F)c2)c(=O)n4C)cn1.O=C(O)/C=C\C(=O)O (library stock concentration (final ~1000-fold dilution): 10 mM),NF-kB SEAP reporter activity,[3]; agonist: LPS (TLR4) 0.1 ug/mL,0.236
same,NF-kB SEAP reporter activity,[3]; [4],0.205
same,NF-kB SEAP reporter activity,[3]; [5],0.085
same,NF-kB SEAP reporter activity,[3]; [6],0.217
CCNC1(C(N)=O)CCN(c2ncnc3c2nc(-c2ccccc2Cl)n3-c2ccc(Cl)cc2)CC1.Cl,NF-kB SEAP reporter activity,[2]; [11],0.57
same,NF-kB SEAP reporter activity,[2]; [12],0.847
CCNC1(C(N)=O)CCN(c2ncnc3c2nc(-c2ccccc2Cl)n3-c2ccc(Cl)cc2)CC1.Cl (library stock concentration (final ~1000-fold dilution): 2 mM),NF-kB SEAP reporter activity,[1]; agonist: LPS (TLR4) 0.1 ug/mL,0.587
same,NF-kB SEAP reporter activity,[1]; [4],0.493
same,NF-kB SEAP reporter activity,[1]; [5],0.537
same,NF-kB SEAP reporter activity,[1]; [6],0.482
